Holding throughout (test): glycan array binding signal (z-score within array); higher = stronger binding
Assay [1] relates to Fuc(a1-2)Gal6S(b1-4)Glc6S. The settings on record: glycan notation: IUPAC condensed, linker removed. The gist of the method: (§1)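 Arrays were curated from the Consortium for Functional Glycomics database, 3228 in total, and kept only where the protein sequence was available. Binding is expressed as a within-array Z-score. This score was averaged across arrays of the same protein sequence at different concentrations or buffers and across linkers, and negative values can be read as non-binding.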

Assay [2] concerns Fuc(a1-2)Gal(b1-4)GlcNAc(b1-2)Man. The conditions noted are these: glycan notation: IUPAC condensed, linker removed. The gist of the method: as §1
For assay [3], the system named is Fuc(a1-2)Gal(b1-4)GlcNAc(b1-3)Gal(b1-4)GlcNAc(b1-3)Gal(b1-4)GlcNAc. The conditions noted are these: glycan notation: IUPAC condensed, linker removed; mutation: R125K. In a few lines:
as §1

Assay [4] relates to Fuc(a1-2)Gal(b1-4)GlcNAc(b1-3)Gal(b1-4)GlcNAc. The settings on record: glycan notation: IUPAC condensed, linker removed; mutation: R125K. In a few lines:
as §1

The subject of assay [5] is Fuc(a1-2)Gal(b1-4)GlcNAc(b1-3)[Fuc(a1-3)[Gal(b1-4)]GlcNAc(b1-6)]Gal(b1-4)Glc. The conditions noted are these: glycan notation: IUPAC condensed, linker removed. In a few lines:
as §1

The test system of assay [6] is Fuc(a1-2)Gal(b1-4)GlcNAc(b1-6)GalNAc. The settings on record: glycan notation: IUPAC condensed, linker removed. The gist of the method:
as §1

The subject of assay [7] is Fuc(a1-2)Gal(b1-4)GlcNAc. The settings on record: glycan notation: IUPAC condensed, linker removed. The gist of the method:
as §1

Assay [8] has as its system Fuc(a1-2)Gal3S(b1-4)GlcNAc. The settings on record: glycan notation: IUPAC condensed, linker removed. The gist of the method:
as §1

Assay [9] deals with Fuc(a1-2)Gal6S(b1-3)GlcNAc. The settings on record: glycan notation: IUPAC condensed, linker removed. The gist of the method: as §1
The test system of assay [10] is Fuc(a1-2)Gal6S(b1-4)GlcNAc. The settings on record: glycan notation: IUPAC condensed, linker removed. The gist of the method:
as §1

Assay [11] has as its system Fuc(a1-2)Gal(b1-4)[Fuc(a1-3)]GlcNAc. The conditions noted are these: glycan notation: IUPAC condensed, linker removed. In a few lines:
as §1

In assay [12] the test system is Fuc(a1-2)Gal(b1-4)GlcNAc(b1-3)GalNAc. The settings on record: glycan notation: IUPAC condensed, linker removed. The gist of the method:
as §1

In assay [13] the test system is Fuc(a1-2)Gal(b1-4)[Fuc(a1-3)]GlcNAc(b1-2)Man(a1-3)[Fuc(a1-2)Gal(b1-4)[Fuc(a1-3)]GlcNAc(b1-2)Man(a1-6)]Man(b1-4)GlcNAc(b1-4)GlcNAc. The conditions noted are these: glycan notation: IUPAC condensed, linker removed. In a few lines: as §1
The subject of assay [14] is Fuc(a1-2)Gal(b1-4)[Fuc(a1-3)]GlcNAc(b1-2)[Fuc(a1-2)Gal(b1-4)[Fuc(a1-3)]GlcNAc(b1-4)]Man(a1-3)[Fuc(a1-2)Gal(b1-4)[Fuc(a1-3)]GlcNAc(b1-2)Man(a1-6)]Man(b1-4)GlcNAc(b1-4)GlcNAc. The conditions noted are these: glycan notation: IUPAC condensed, linker removed. The gist of the method: as §1
The subject of assay [15] is Fuc(a1-2)Gal(b1-4)[Fuc(a1-3)]GlcNAc(b1-3)GalNAc. The settings on record: glycan notation: IUPAC condensed, linker removed. In a few lines: as §1
The test system of assay [16] is Fuc(a1-2)Gal(b1-4)GlcNAc(b1-3)[Fuc(a1-2)Gal(b1-4)GlcNAc(b1-6)]GalNAc. The conditions noted are these: glycan notation: IUPAC condensed, linker removed. The gist of the method: as §1
Assay [17] relates to Fuc(a1-2)Gal(b1-4)[Fuc(a1-3)]GlcNAc(b1-3)Gal(b1-4)[Fuc(a1-3)]GlcNAc. The conditions noted are these: glycan notation: IUPAC condensed, linker removed. The gist of the method: as §1
Assay [18] concerns Fuc(a1-2)Gal(b1-4)GlcNAc(b1-3)Gal(b1-4)GlcNAc(b1-2)Man(a1-3)[Fuc(a1-2)Gal(b1-4)GlcNAc(b1-3)Gal(b1-4)GlcNAc(b1-2)Man(a1-6)]Man(b1-4)GlcNAc(b1-4)GlcNAc. The conditions noted are these: glycan notation: IUPAC condensed, linker removed. The gist of the method: as §1
In assay [19] the test system is Fuc(a1-2)Gal(b1-4)GlcNAc(b1-2)[Fuc(a1-2)Gal(b1-4)GlcNAc(b1-4)]Man(a1-3)[Fuc(a1-2)Gal(b1-4)GlcNAc(b1-2)Man(a1-6)]Man(b1-4)GlcNAc(b1-4)GlcNAc. The settings on record: glycan notation: IUPAC condensed, linker removed. In a few lines:
as §1

The subject of assay [20] is Fuc(a1-2)Gal(b1-4)[Fuc(a1-3)]GlcNAc(b1-3)Gal(b1-4)[Fuc(a1-3)]GlcNAc(b1-3)Gal(b1-4)[Fuc(a1-3)]GlcNAc. The conditions noted are these: glycan notation: IUPAC condensed, linker removed. The gist of the method: as §1

About 410 targets per protein were measured; listed, in parts, are those with the strongest signals and a random draw of the rest.

PILRa (Mus musculus), Q2YSF3, sequence (Q2YSF3 entry or part of it): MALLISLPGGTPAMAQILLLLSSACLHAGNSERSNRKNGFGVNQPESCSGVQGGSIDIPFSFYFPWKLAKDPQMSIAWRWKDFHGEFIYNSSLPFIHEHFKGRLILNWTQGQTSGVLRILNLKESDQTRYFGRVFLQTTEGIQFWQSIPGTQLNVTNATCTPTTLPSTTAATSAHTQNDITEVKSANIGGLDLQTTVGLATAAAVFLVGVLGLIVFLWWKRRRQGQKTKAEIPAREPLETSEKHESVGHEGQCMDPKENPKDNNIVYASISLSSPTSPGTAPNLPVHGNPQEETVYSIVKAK
PILRb (Mus musculus), Q2YSF2, sequence (Q2YSF2 entry or part of it): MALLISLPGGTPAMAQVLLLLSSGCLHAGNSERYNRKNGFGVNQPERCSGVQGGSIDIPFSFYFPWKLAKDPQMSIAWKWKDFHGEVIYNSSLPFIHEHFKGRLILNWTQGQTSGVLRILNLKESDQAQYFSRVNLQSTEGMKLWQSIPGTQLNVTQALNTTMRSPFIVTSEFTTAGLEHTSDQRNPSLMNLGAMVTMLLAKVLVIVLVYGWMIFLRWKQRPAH
Neurocan (Homo sapiens), O14594, sequence (O14594 other isoform, or with tags, fused parts or gaps): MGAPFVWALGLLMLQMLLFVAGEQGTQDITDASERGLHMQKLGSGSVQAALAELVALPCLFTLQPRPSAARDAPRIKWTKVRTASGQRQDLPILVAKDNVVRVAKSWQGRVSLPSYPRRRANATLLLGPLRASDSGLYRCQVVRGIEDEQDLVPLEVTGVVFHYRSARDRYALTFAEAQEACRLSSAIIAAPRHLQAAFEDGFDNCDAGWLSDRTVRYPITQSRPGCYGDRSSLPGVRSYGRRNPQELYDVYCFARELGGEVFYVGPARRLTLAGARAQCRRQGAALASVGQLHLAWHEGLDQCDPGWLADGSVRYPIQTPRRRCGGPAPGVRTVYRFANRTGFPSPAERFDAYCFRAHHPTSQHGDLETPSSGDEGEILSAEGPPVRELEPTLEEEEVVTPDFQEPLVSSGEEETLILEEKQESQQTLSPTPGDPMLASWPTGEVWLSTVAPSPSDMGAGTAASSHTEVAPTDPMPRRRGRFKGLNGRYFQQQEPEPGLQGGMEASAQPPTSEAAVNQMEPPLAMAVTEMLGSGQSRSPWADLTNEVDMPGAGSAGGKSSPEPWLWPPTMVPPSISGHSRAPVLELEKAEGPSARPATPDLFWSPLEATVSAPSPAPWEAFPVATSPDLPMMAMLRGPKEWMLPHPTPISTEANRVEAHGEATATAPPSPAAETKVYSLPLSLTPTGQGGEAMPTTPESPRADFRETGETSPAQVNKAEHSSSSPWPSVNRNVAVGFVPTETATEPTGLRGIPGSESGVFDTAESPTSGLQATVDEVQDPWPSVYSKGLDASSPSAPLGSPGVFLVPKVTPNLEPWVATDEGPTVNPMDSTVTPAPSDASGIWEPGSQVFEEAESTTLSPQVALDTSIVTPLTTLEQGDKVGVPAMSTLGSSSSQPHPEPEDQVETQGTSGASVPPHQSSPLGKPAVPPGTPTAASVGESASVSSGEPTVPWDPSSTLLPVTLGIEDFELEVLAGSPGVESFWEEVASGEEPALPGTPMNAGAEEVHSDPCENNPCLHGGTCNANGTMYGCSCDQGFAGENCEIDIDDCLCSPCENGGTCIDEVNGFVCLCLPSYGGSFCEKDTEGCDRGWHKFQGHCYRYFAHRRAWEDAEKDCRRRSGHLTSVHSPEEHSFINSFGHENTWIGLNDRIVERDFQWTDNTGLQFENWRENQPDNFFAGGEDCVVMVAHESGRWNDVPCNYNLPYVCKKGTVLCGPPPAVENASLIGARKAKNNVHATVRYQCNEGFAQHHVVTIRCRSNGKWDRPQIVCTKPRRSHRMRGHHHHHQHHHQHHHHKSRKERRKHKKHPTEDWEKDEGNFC
CHI3L1 (Homo sapiens), P36222, sequence (P36222 whole entry): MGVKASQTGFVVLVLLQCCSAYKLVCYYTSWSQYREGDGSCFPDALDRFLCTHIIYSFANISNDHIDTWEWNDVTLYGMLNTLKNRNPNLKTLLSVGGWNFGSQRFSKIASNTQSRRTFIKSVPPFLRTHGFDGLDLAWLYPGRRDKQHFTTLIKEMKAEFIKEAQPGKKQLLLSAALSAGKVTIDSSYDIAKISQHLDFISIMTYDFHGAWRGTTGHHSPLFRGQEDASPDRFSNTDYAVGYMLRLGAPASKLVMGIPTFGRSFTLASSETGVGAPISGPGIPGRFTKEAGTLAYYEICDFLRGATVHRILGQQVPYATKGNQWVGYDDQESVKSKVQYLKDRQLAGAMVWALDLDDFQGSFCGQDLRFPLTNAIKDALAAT
Avaren (Actinomycete K97), sequence (chain, as listed by the source): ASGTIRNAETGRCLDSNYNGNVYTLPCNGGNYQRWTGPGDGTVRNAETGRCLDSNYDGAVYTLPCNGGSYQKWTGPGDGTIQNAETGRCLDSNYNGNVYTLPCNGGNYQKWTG
6RG (Lolium perenne), sequence (chain, as listed by the source): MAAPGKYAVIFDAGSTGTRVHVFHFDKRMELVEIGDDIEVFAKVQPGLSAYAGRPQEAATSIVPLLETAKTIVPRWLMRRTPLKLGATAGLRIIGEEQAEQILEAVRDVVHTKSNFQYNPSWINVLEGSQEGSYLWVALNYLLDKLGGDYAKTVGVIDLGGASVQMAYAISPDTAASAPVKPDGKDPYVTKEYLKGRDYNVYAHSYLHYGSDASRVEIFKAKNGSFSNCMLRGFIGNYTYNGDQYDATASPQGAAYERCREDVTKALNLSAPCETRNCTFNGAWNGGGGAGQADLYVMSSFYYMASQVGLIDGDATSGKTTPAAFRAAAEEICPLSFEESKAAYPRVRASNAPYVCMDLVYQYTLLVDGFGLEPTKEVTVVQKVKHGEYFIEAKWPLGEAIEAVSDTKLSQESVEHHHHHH
SRLC (Mus musculus), Q8VIF6, sequence (Q8VIF6 other isoform, or with tags, fused parts or gaps): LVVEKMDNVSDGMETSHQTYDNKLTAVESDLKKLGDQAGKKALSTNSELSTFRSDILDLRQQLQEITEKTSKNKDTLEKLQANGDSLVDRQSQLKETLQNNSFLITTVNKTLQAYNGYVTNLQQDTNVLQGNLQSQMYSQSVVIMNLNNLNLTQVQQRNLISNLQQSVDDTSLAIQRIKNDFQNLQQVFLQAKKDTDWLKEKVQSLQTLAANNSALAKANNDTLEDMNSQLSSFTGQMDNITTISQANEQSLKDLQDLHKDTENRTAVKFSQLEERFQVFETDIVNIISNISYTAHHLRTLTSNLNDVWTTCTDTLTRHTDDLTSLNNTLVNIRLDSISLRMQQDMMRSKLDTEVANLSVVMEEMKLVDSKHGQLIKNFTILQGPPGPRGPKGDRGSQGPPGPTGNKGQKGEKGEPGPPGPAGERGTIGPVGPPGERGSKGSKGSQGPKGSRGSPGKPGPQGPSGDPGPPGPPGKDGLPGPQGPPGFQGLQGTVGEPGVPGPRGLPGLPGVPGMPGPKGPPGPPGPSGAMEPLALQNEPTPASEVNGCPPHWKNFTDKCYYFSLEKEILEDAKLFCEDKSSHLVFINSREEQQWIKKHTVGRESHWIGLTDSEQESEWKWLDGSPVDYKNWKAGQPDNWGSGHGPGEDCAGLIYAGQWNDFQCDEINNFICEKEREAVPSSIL
Regenerating Gene IV (Homo sapiens), Q9BYZ8, sequence (Q9BYZ8 whole entry, looked up): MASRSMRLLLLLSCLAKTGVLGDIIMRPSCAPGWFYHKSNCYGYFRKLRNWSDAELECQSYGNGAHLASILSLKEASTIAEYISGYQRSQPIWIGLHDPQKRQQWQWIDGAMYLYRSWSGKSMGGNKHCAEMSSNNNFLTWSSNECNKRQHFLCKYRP
6RG (Lolium perenne), B9U140, sequence (B9U140 entry or part of it): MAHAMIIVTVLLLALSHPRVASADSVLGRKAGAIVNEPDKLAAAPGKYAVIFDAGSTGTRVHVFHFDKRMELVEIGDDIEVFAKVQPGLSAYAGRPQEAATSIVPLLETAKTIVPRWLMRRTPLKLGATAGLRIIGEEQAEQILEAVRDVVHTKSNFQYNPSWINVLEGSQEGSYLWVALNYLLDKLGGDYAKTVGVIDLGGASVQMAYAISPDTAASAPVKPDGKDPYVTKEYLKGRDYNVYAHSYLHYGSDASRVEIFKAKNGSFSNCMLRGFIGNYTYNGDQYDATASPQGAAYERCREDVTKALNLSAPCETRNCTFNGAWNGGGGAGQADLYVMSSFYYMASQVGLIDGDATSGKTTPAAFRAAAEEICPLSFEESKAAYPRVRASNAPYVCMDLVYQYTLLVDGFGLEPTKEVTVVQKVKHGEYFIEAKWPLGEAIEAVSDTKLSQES
wLAT-1A (Homo sapiens), Q01650, sequence (Q01650 whole entry): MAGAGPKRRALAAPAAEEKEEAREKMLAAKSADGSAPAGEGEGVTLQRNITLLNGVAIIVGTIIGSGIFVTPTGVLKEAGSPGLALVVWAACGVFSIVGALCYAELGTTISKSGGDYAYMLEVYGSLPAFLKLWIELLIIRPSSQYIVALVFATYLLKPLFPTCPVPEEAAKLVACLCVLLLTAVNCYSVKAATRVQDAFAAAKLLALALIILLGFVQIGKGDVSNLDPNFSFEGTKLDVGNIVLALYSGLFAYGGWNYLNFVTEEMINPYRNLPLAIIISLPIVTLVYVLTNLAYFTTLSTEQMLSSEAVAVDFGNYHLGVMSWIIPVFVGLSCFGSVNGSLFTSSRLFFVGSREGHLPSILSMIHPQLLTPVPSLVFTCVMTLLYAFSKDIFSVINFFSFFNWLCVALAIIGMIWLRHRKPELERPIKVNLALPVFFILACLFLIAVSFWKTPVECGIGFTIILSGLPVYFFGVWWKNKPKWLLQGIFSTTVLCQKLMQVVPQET

Take 6RG (Lolium perenne), B9U140: the “glycan array binding signal (z-score)” value in assay [1] worked out at 0.291.

In the case of Siglec-8 (Homo sapiens), Q9NYZ4, the “glycan array binding signal (z-score)” value in [2] was -0.065; in assay [3] it was -0.32; in assay [4] it was -0.565; in assay [5], -0.102; in [6], 0.139; in assay [7] (mutation: R125K) it was -0.001. In addition, the “glycan array binding signal (z-score)” value in assay [8] was -0.157; in [9], 0.008; in assay [1] (mutation: R125K), -0.235.

Take wLAT-1A (Homo sapiens), Q01650: the “glycan array binding signal (z-score)” value in [10] is -0.807.

As for Avaren (Actinomycete K97), the “glycan array binding signal (z-score)” value in assay [11] is -0.134.

Take SRLC (Mus musculus), Q8VIF6: in [10], the “glycan array binding signal (z-score)” value was -0.208.

Turning to PILRb (Mus musculus), Q2YSF2, the “glycan array binding signal (z-score)” value in [12] is -0.066; in assay [13] it was 2.37; in assay [14], 0.151; in assay [15], 11.4; in assay [11], -0.235.

HARE (Homo sapiens), Q8WWQ8: in assay [7], the “glycan array binding signal (z-score)” value was found to be 2.62.

With CHI3L1 (Homo sapiens), P36222, the “glycan array binding signal (z-score)” value in assay [16] was -0.129.

As to “Regenerating Gene IV (Homo sapiens), Q9BYZ8”, the “glycan array binding signal (z-score)” value in assay [1] is 3.23.

As to 6RG (Lolium perenne), the “glycan array binding signal (z-score)” value in assay [17] is -0.204.

As to MpAFP RI GFP (Marinomonas primoryensis), the “glycan array binding signal (z-score)” value is 1.06 in assay [18] and -0.023 in assay [9].

Turning to Neurocan (Homo sapiens), O14594, the “glycan array binding signal (z-score)” value in [19] turned out to be 0.982; in assay [14] it was 2.6.

Consider PILRa (Mus musculus), Q2YSF3, for which the “glycan array binding signal (z-score)” value in assay [20] is -0.134; in [17], 1.82; in assay [15], 1.77; in assay [11], -0.097.
